Assay outcomes deposited in PubChem BioAssay by several laboratories.
ERb SRC1 inh – blocks coactivator binding to human estrogen receptor beta; Q92731; TR-FRET ER-beta LBD / SRC1-Cy5 peptide binding; receptor agonist-loaded with 1 µM estradiol; inhibition, % at 25.6 µM; 86,000 compounds, 1.3% hits; AID 633;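 active = compounds whose percent inhibition of the receptor-coactivator binding signal exceeds about 50% in the single-dose screen, limit read from the data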;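 note: 0% = receptor plus peptide wells without compound and 100% = peptide-only wells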
Target sequence (Q92731 whole entry, looked up, the tested form may be a part): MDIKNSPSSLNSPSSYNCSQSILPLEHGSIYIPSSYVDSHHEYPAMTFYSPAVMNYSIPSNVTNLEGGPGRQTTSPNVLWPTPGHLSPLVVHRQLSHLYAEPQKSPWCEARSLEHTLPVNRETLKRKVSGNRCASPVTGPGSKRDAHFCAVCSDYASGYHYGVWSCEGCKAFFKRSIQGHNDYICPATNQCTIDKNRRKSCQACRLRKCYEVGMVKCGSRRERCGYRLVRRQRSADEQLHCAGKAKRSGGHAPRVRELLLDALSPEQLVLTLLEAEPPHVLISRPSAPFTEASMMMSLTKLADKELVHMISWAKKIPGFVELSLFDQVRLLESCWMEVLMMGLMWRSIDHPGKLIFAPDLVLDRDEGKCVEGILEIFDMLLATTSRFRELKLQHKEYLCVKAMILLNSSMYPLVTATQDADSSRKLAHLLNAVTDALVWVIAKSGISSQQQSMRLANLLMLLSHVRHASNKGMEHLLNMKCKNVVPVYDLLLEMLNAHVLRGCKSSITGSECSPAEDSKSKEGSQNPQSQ
PTPN22 act – increases human PTPN22 phosphatase activity; Q9Y2R2; recombinant LYP, DiFMUP fluorescence; 0 = plate median, 100 = signal doubled; activation, % at 2 µM; 96,000 compounds, 0.11% hits;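 active = activation at 2 µM above a set limit, the mean plus 5 SD, cut at about 37% in these data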
LYP inh 2 – blocks human PTPN22 phosphatase activity. inhibition, % at 2 µM. 96,000 compounds, 0.21% hits. AID 640. recombinant LYP catalytic domain, DiFMUP fluorescence. Q9Y2R2;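 active = inhibition at 2 µM at or above a set limit, the screen mean plus 3 SD, cut at about 24% in these data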;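 note: 0% = DMSO with enzyme and 100% = enzyme fully blocked by orthovanadate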
FAK inh – FAK (human) kinase inhibition. Q05397. biochemical FAK kinase activity assay. inhibition, %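 (tested at 7 µM)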. 97,000 compounds, 0.84% hits. AID 727; in the data active = inhibition above about 19%;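 note: 0% = DMSO and 100% = reference compound high control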
ERa coact pot – ER-alpha (human) coactivator binding potentiation | P03372 | TR-FRET ERalpha-LBD/SRC-Cy5 coactivator binding, 2 h; 100 = basal binding, no effect | coactivator binding (% of control), % at 25.6 µM | 86,000 compounds, 1.3% hits; in the data active = activity above about 200%;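 note: binding measured in presence of low estradiol as agonist stimulus; 0% = peptide alone without receptor and 100% = receptor with peptide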
ERa SRC1 inh – ER-alpha (human) coactivator binding inhibition | inhibition, % at 25.6 µM | P03372 | TR-FRET ER-alpha LBD / SRC-1 peptide, estradiol-bound | 86,000 compounds, 1.7% hits; in the data active = inhibition above about 50%;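 note: 0% = receptor plus peptide control and 100% = peptide only without receptor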
* hit, by the source's call; · = no result given; [ ] = dose if it differs, or a comment. A selection: hits, their analogues and other compounds. The true share with any hit is near 3.4%.

SMILES	ERb SRC1 inh	PTPN22 act	LYP inh 2	FAK inh	ERa coact pot	ERa SRC1 inh
Cc1ccc(CNC(=O)C2CCCN(c3nc4ccccc4o3)C2)cc1 (configuration not stated)	49	·	·	·	114	-12
Cc1ccc(C(=O)c2sc3nsc(C)c3c2N)cc1	10	9	-7	2	84	5
COc1cc(/C=C2/C(=N)N3C=CSC3=NC2=O)ccc1OCCCOc1ccccc1C	72*[fluorescence artefact?]	-12	14	2	68	71*
O=C1Nc2ccccc2C12OCC1(CO2)COC2(OC1)C(=O)Nc1ccccc12 (configuration not stated)	5	-3	6	-2	93	6
COCCNC(=O)C(OC(=O)CC1Sc2ccccc2NC1=O)c1ccncc1 (configuration not stated)	-10	-3	-1	-1	128	-6
CCOC(=O)c1cn(-c2nc(-c3ccc(Cl)c(Cl)c3)cs2)c2c(F)c(N3CCOCC3)c(F)cc2c1=O	·	-25	28*	0	·	·
COc1ccc(Cl)cc1S(=O)(=O)N1CCCC1	-2	8	-6	-3	96	-3
O=C1CCCc2c1[nH]c1ccccc21	11	3	-4	6	84	14
Clc1cccc(-c2ccc(/C=N/n3cnnc3)o2)c1Cl	31	-8	9	0	118	51*[fluorescence artefact?]
COc1ccc(-c2cc(C(=O)Nc3cccc(C(C)=O)c3)no2)cc1	10	4	-4	-2	228*[fluorescence artefact?]	16
O=C(Nc1nccs1)c1nc(-c2ccccc2)n(-c2ccccc2)n1	4	-3	1	4	343*	-5
CCCn1c(=O)c2ccccc2n2c(SCc3cc(=O)n4ccsc4n3)nnc12	31	-14	20	-1	89	50*
CCCCC(CC)Cn1c2nc3ccccc3nc2c2c(=N)oc(C)nc21 (configuration not stated)	44	-25	21	3	267*[fluorescence artefact?]	21
Cc1cc2ccccc2n1CCNC(=O)c1ccc(S(=O)(=O)N2CCCCC2)cc1	26	3	-6	-4	348*[fluorescence artefact?]	14
COC(=O)Cn1cnc2c1c(=O)n(C)c(=O)n2C	25	2	-2	-4	96	21
Cc1cccc(Oc2sc(C(=O)c3ccccc3)c(N)c2C#N)c1	·	-9	7	-6	·	·
CCOC(=O)c1c(/N=C/N(C)C)sc(C(=O)OC)c1C	-2	0	-2	-1	93	-5
COc1ccc(CNC(=O)C2CCN(S(=O)(=O)c3cccc4cccnc34)CC2)cc1	-7	·	·	·	113	1
CN(C(=O)CSc1nc(-c2ccccc2)cn1N)C(c1ccccc1)c1ccccc1	0	4	-2	6	86	7
O=C1c2oc3ccc(F)cc3c(=O)c2C(c2ccccc2)N1CC1CCCO1 (configuration not stated)	-6	-2	0	-1	121	22
COc1ccc(N2CSC3=C(C#N)C(c4cc(OC)c(OC)cc4OC)CC(=O)N3C2)c(OC)c1 (configuration not stated)	-10	6	-9	-2	101	55*[fluorescence artefact?]
Cc1nc2ccccc2n2c(O)c(CC(=O)O)cc12	58*[fluorescence artefact?]	·	·	·	55	41
COc1ccc(-n2nc3c(c2NC(=O)c2cc4ccccc4oc2=O)CS(=O)(=O)C3)cc1	66*[fluorescence artefact?]	·	·	·	86	63*
CCOc1cc(NC(=O)c2cccs2)c(OCC)cc1NC(=O)c1ccco1	65*	-1	4	1	75	8
CN(C)c1ccc(NC(=O)CN2CCN(CC(=O)Nc3ccc(F)cc3)CC2)cc1	54*[fluorescence artefact?]	·	·	·	64	16
SMILES	ERb SRC1 inh	PTPN22 act	LYP inh 2	FAK inh	ERa coact pot	ERa SRC1 inh
CCN(CCCNC(=O)CN(C)S(=O)(=O)c1ccc2c(c1)CCC(=O)N2)c1cccc(C)c1	2	2	-6	-2	112	0
O=c1oc2ccc3ccccc3c2cc1-c1nc2ccccc2o1	27	-14	11	19*	177	51*[fluorescence artefact?]
Cc1ccc(/C=N\NC(=O)Cn2c(C)nc3ccccc32)o1	·	9	-3	-8	·	·
CC1=NN(c2ccc(C(=O)OC(C)C)cc2)C(=O)/C1=C\C=C\c1ccco1	20	-10	6	-3	79	36
Cc1cc(C)n(-c2ccc(C(=O)OCC(=O)c3ccc(Br)s3)cc2)n1	5	-7	8	19	207*	2
CCOC(=O)C1CCCN(C(=O)CSc2nccn2C)C1 (configuration not stated)	-3	1	-2	-5	109	-9
Cc1nc(/C=[N+](\[O-])C(C)(C)/C=N/O)n(O)c1C	56*[fluorescence artefact?]	-8	10	-2	114	-5
Cc1cc(C)n2c(SCC(=O)N3CCN(S(=O)(=O)c4ccc(Cl)cc4)CC3)nnc2n1	·	-26	24*	3	·	·
Cc1ccc(C(=O)CSC2=C(C#N)C(c3ccco3)C3=C(CC(C)(C)CC3=O)N2)cc1 (configuration not stated)	-1	-4	6	-1	200*	0
COC(=O)c1ccc(NC(=O)CN2C(=O)CSC2=O)cc1	8	4	-8	-5	319*[fluorescence artefact?]	1
Cn1c(=O)c2c(nc(SCC(=O)NCc3ccc4c(c3)OCO4)n2Cc2ccc(Cl)cc2)n(C)c1=O	54*[fluorescence artefact?]	-1	2	12	32	85*[fluorescence artefact?]
CCOc1ccc2nc(SCC(=O)c3ccc(C)s3)sc2c1	0	7	-9	-1	221*	22
Cc1ccc(C(=O)NC(N2CCCC2)C(Cl)(Cl)Cl)cc1 (configuration not stated)	·	-1	6	2	·	·
COc1ccc(-c2cc(C#N)nc(N3CCNCC3)n2)cc1	36	14	-14	13	305*[fluorescence artefact?]	33
N=c1c(S(=O)(=O)c2ccccc2)cc2c(=O)n3ccccc3nc2n1CCN1CCOCC1	0	-9	8	-1	129	-3
Cn1ccnc1Sc1nc2ccccc2nc1NS(=O)(=O)c1ccccc1	5	·	·	·	112	13
COC(=O)c1cc2c(C)nn(-c3ccccc3)c2s1	22	0	-1	5	246*	21
Cc1nc2ccccc2c(=O)n1/N=C/c1c(O)ccc2oc3c(c12)CCCC3	25	-8	9	2	95	80*
CCOC(=O)c1ccc(NC(=O)CSc2nnc(-c3cccs3)n2CC)cc1	-44	9	-10	-7	384*[fluorescence artefact?]	-92
CC1CC(C)CN(C(=O)CSc2nc(Cc3cccs3)nc3ccccc23)C1 (configuration not stated)	·	·	·	-3	·	·
CCN(CC)C(=O)Sc1cccc2cccnc12	4	1	-2	1	116	3
COc1ccc(NC(=O)CC(Cc2ccccc2)C(=O)O)cc1 (configuration not stated)	5	9	-11	-7	105	3
Cc1cccc2cc(C#N)c(SCC(=O)Nc3ccccc3N3CCOCC3)nc12	13	-13	11	-7	295*[fluorescence artefact?]	20
Cc1oc(-c2ccc(Cl)cc2)cc1-c1nn2c(-c3ccoc3C)nnc2s1	64*[fluorescence artefact?]	-23	23	17	59	79*
